MLL AF4-AF9 inh: inhibitors of AF4 peptide binding to AF9, primary screen, biochemical, AlphaScreen, biotin-AF4 peptide, FLAG-AF9, single point | hit rate 0.47% among 350,000 | Protein AF-9 (Homo sapiens), P42568 | inhibition, % at 10 µM | AID 651704, 2012;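 active means every replicate reaching a set inhibition limit, whatever the replicate mean, cut at about 25% in these data; inconclusive means mean inhibition reaches that limit but some replicates miss it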;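 further: 0% = plate neutral control median and 100% = total signal loss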
INS-1E GSIS act: GLuc luminescence reporter in INS-1E cells, primary screen for activators of glucose-dependent secretion of insulin. INS-1E GLuc reporter insulin secretion, 2-3 h. activation, % at 16.6 µM. hit rate 0.61% among 370,000;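 active means lowest replicate activation of at least 40%, so every replicate reaches that level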;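 further: 0% = median of neutral control wells and 100% = median of IBMX positive control wells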
PGC1a acetyl inh: inhibitors of PGC1a acetylation signal, primary screen, cell-based, U2OS, AlphaScreen, inhibitor mode | AlphaScreen anti-acetyl-lysine; with virally co-expressed GCN5 acetyltransferase | inhibition, % at 15.6 µM | hit rate 0.17% among 350,000 | AID 651687, 2012;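 active means every replicate shows inhibition of at least 40%; inconclusive means mean inhibition at least 40% but some replicate below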;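 further: 0% = neutral control wells and 100% = positive control wells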
NSD2 inh: NSD2 histone methyltransferase inhibitors, primary screen, biochemical, AlphaScreen, single concentration, set 2; hit rate 0.54% among 310,000; NSD2 peptide methylation, 120 min; inhibition, % at 12.5 µM; in the data active means inhibition above about 50%
HIV Env fusion: inhibitors of HIV-1 Env-driven cell-cell fusion, primary screen, HeLa-JRFL effector, CEM21 target cells, luciferase; inhibition, % at 12.3 µM; hit rate 1.1% among 360,000;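 active means mean replicate inhibition score of at least 50 and every replicate individually at or above 50; inconclusive means only one of the two criteria met; inactive means mean below 50 and not all replicates reaching 50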;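 further: 0% = plate neutral controls and 100% = maraviroc near 300 nM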
AlphaScreen art: AlphaScreen signal interference with preloaded methylated product, dose response, artefact control for NSD2 inhibitor project, biochemical, cherry-picked samples; AC35, µM (series often up to 10 µM), without a hit: at the top dose activity change, negative = signal loss; AID 1053174, 2014; hit rate 9.4% among 1,500; AlphaScreen artifact counterscreen, preloaded methylated H4 peptide; shares compounds with NSD2 inh; call rule not given here
Starred values were filed as active, the others as inactive; u = inconclusive; x = no result shown; [ ] = another dose, or the depositor's remark. This is a sample that favours compounds with a hit; in the whole collection about 2.1% have one here.

SMILES	MLL AF4-AF9 inh	INS-1E GSIS act	PGC1a acetyl inh	NSD2 inh	HIV Env fusion	AlphaScreen art
Cc1c(C(=O)Nc2ccc(F)cc2)cn2c(nc3ccccc32)c1C#N	-7.5	0.6	8.2	-0.3	-6.1	x
CNC(=O)COC(=O)/C=C/c1cccs1	-0.8	-7.3	8.2	78.7*	-3.1	-4.8%
O=C(COC(=O)c1ccc([N+](=O)[O-])s1)Nc1ncc(C(F)(F)F)cc1Cl	x	-11.7	-1.9	75.3*	-12.5	0.3%
O=C(CN1N=C(C(F)(F)F)CC1(O)c1ccc([N+](=O)[O-])cc1)c1ccccc1 (centres undefined)	x	x	-5.3	11.5	-167.2	x
CO[C@@H]1CN(C)C(=O)c2cc(NC(C)=O)ccc2OC[C@H](C)N(C(=O)Cc2cccnc2)C[C@@H]1C	7.7	13.4	-2.2	x	x	x
Cc1ccc(NC(=S)N2CCC(NC(=O)c3cccc(F)c3)CC2)cc1	-24.2	13.4	x	88.7*	8.4	2.4%
Cc1ccc(NC(=O)CC2=NC(=O)C(CC(=O)Nc3ccccc3F)S2)cc1 (centres undefined)	-26.9	-7.2	u	71.5*	-8.9	-0.2%
CC(=O)c1c(C)nc(-c2ccc(Cl)cc2)nc1N=CN(C)C	x	x	7.9	65.8*	x	-1.3%
COc1ccc(CNC(=O)C2=CC(c3ccc(OC)c(OC)c3)=NS(=O)(=O)N2C)cc1	5.2	2.3	4.8	x	x	x
COc1ccc(CC(=O)Nc2cc(Cl)ccc2C(=O)O)cc1	-5.2	2.7	11.2	-2.9	-1.6	x
C=CCC(=O)N1CCC(n2nccc2NC(=O)c2ccc3c(c2)OCO3)CC1	-2.1	-1.6	x	1.1	-9.4	x
O=C(c1ccc(N2CCOCC2)c([N+](=O)[O-])c1)N1CCN(Cc2ccccc2)CC1	2.7	14.2	28.4	119.7*	8.8	-3.4%
COc1ccc(C)cc1Nc1ncnc2c1nnn2Cc1ccccc1Cl	-2.7	27.4	x	1.1	-22.8	x
CCc1ccc(N(CC(=O)NCc2ccc3c(c2)OCO3)C(=O)c2csnn2)cc1	-2.4	2.8	x	60.4*	-10.3	-2.0%
CCCCn1c(NC(=O)c2ccccc2Cl)c(C#N)c2nc3ccccc3nc21	x	-45.6	3.0	113.8*	-7.2	4.1%
N#CCC(=O)c1sccc1-n1cccc1	-1.1	-8.4	x	91.9*	0.2	-4.6%
C[C@@H]1CN([C@H](C)CO)C(=O)c2cccc(NC(=O)Nc3ccc(C(F)(F)F)cc3)c2O[C@H]1CN(C)C(=O)Nc1ccc(F)cc1	3.2	x	-6.4	x	x	x
O=C(Nc1ccccc1)c1nnn(Cc2ccccc2)c1NC(=O)C(F)(F)F	x	-15.7	-17.8	x	-84.2	x
S=C(NCCCc1cnc[nH]1)NCCCN(Cc1ccccc1)c1ccc(Br)cn1	19.3	43.2	x	x	26.1	x
O=C(CC1(O)C(=O)Nc2cc(Cl)cc(Cl)c21)c1ccncc1 (centres undefined)	x	-0.5	-6.0	96.7*	-34.3	4.7%
Oc1ccc(N=Nc2c(O)ccc3ccccc23)cc1	6.0	-8.4	-1.2	x	x	x
CNCc1ccccc1OCc1ccccc1F	1.2	-59.1	4.1	53.4*	-8.1	0.1%
CCN(CC)CCNS(=O)(=O)c1ccc2c3c(cccc13)C(=O)N2	1.9	-0.8	x	54.9*	-6.5	0.8%
CCOC(=O)c1[nH]cnc1C(=O)N[C@@H](C)c1ccccc1	-4.8	15.6	x	x	0.6	x
O=C(c1cc(-c2ccc(Cl)c(Cl)c2)on1)N1CCCCCC1	0.0	-3.2	5.7	81.5*	-80.2	-2.3%
SMILES	MLL AF4-AF9 inh	INS-1E GSIS act	PGC1a acetyl inh	NSD2 inh	HIV Env fusion	AlphaScreen art
O=C(O)c1cccc(-n2cccc2/C=N/O)c1	x	x	x	52.5*	-10.3	-9.9%
N#Cc1c(SCC(=O)Nc2nncs2)sc2c(O)cc(=O)[nH]c12	-2.0	27.7	-6.3	111.0*	26.5	-9.9%
CC(C(=O)O)N1C(=O)/C(=C/C=C/c2ccco2)SC1=S (centres undefined)	x	x	-1.6	176.3*	x	4.35µM*
CCCNC(=O)N1CC2(CCN(Cc3cccc(OC)c3)CC2)c2c([nH]c3cc(OC)ccc23)[C@H]1CO	8.7	-10.9	-14.4	x	x	x
Fc1ccc(N2CCN(c3ccc4c(C(F)(F)F)cc(C(F)(F)F)nc4n3)CC2)cc1	x	x	36.1	121.0*	12.9	-2.5%
CN(C(=O)CSc1nc(-c2ccc(C(C)(C)C)cc2)c(C#N)c(=O)[nH]1)C1CCCCC1	-0.4	-17.1	34.8	59.7*	3.6	-3.2%
COc1ccccc1NC(=O)N1CCCCN2[C@H](CO)[C@@H](c3ccc(C#CC4CCCC4)cc3)[C@@H]2C1	-4.4	3.9	-0.2	x	x	x

High-throughput results from PubChem BioAssay.
